Inconclusive results are not listed. A number with no mark means an inactive call. The source made the active and inactive calls. The call rests on the fitted dose curve.
Test: p53 small molecule agonists, cell-based qHTS assay with rat liver microsomes (AID 1963578)
Conditions: HCT-116 p53RE-bla, beta-lactamase ratio, 16 h; series mostly up to 66 µM; activation: at the top concentration
Source text: U.S. Tox21 Program National Center for Advancing Translational Sciences [NCATS] Division of Preclinical Innovation [DPI] U.S. Environmental Protection Agency [EPA] National Institutes of Environmental Health Sciences [NIEHS] National Toxicology Program [NTP] U.S. Food and Drug Administration [FDA] Tox21 Assay Overview: p53, a tumor suppressor protein, is activated following cellular insult, including DNA damage and other cellular stresses. The activation of p53 regulates cell fate by inducing DNA repair, cell cycle arrest, apoptosis, or cellular senescence. The activation of p53, therefore, is a good indicator of DNA damage and other cellular stresses. […] The activation of the reporter gene under culture conditions can be detected by fluorescence intensity. This cell line was used to screen the Tox21 10K compound library in the condition of presence of rat liver microsomes and to identify agonists that activate the p53 signaling pathway after in vitro metabolic activation (Ooka et al., Archive of Toxicology 96:1975-1987, 2022).
Tox21 Assay Protocol Summary: The p53RE-bla cells were dispensed at 4,000cells/3ul/well in 1536-well black-clear bottom plates. After the assay plates were incubated at 37 C, 5% CO2 incubator for 5 hours, 23 nL of compounds dissolved in DMSO, positive controls or DMSO only was transferred to the assay plate. Following compound addition, 3 uL of rat liver microsomes (Molecular Toxicology, Boone, NC) at final concentration of 0.5 mg/mL and 1uL of Beta-Nicotinamide adenine dinucleotide 2-phosphate (NADPH) at final concentration of 0.5 mg/mL were transferred to the assay plate. The plates were incubated at 37 C for 16 hours. 1 uL of LiveBLAzer detection mixture was added to each well and the plates were incubated at room temperature in the dark for 2 h.
On the % scale 0 is the no-effect control and ±100 the full control effect.

Structure (SMILES)	activation	Potency
CCCCN(CCCC)CCCCCCN(CCCC)CCCC	0.0883%	–
CCCCCCCCOCCC#N	-2.95%	–
IC(I)I	–	inactive
CN(C)CCCNCCCN	0.929%	–
CCCCCCCCCCCCCCC(=O)NC(CO)CCCCCCCCCCCCCC (stereo not given)	0.713%	–
C[C@H]1C[C@H](O)c2ccsc2S1(=O)=O	0.881% [at 30.3 µM]	–
CS(=O)(=O)O	0.831%	–
CCC(C)(O)CCC=C(C)C (stereo not given)	5.02%	–
CCC(CO)CO	0.34%	–
C=COCCCC	-0.312%	–
CC(=O)Oc1cccc(O)c1	-0.528% [at 30.3 µM]	–
NS(=O)(=O)c1ccccc1Cl	-0.3%	–
COC(=O)c1cc(S(N)(=O)=O)ccc1OC	-1.67% [at 30.3 µM]	–
CCCCCCCCCCCCCCCCCC(=O)OCC(CC)CCCC (stereo not given)	0.0179%	–
COc1ccc(C#N)cc1	0.477%	–
CCCCC(CC)COC(=O)CC(C(=O)OCC(CC)CCCC)S(=O)(=O)O (stereo not given)	–	inactive
OCCOc1ccc(OCCO)cc1	-1.98%	–
COc1ccc(C(=O)c2cccc(O)c2)c(OC)c1	-0.0186%	–
O=C(O)CCC(=O)Nc1ccc(S(=O)(=O)Nc2nccs2)cc1	0.522% [at 30.3 µM]	–
CCCCOC(=O)C(C)OC(=O)CCC (stereo not given)	0.305%	–

Structure (SMILES)	activation	Potency
CO[Si](CCCOCC1CO1)(OC)OC (stereo not given)	–	inactive
OCCCC1CCCCC1	0.644%	–
CCCC(C)CCC(C)=O (stereo not given)	-2.1%	–
CC(N)CN (stereo not given)	0.144%	–
COC(=O)CC(C(C)=O)C(=O)OC (stereo not given)	0.0045%	–
CC(=O)CC(=O)Nc1ccc2[nH]c(=O)[nH]c2c1	0.168%	–
CN(C)CCOC(c1ccc(Cl)cc1)c1ccccn1 (stereo not given)	-2.29% [at 30.3 µM]	–
O=C1OC(=O)C2CC=CCC12 (stereo not given)	18%	–
CCN1CCCC(OC(=O)C(c2ccccc2)c2ccccc2)C1 (stereo not given)	1.09% [at 30.3 µM]	–
[Cl][Dy]([Cl])[Cl]	0.236%	–
CCC(C)S (stereo not given)	1.35% [at 2.33 µM]	–
Cl/C(=C\n1cncn1)c1ccc(Cl)cc1Cl	-1.15% [at 30.3 µM]	–
C[Si](C)(C)O[Si](C)(C)O[Si](C)(C)C	-1.16%	–
Cc1cc(C)cc(O)c1	-1.02%	–
O=C1c2cccc(O)c2C(=O)c2c(O)cccc21	–	inactive
CC(C)C(=O)O	-0.394%	–
O=C(CCS)OCC(COC(=O)CCS)(COC(=O)CCS)COC(=O)CCS	0.729%	–
Cc1ccc(O)c([N+](=O)[O-])c1	-0.18%	–
CCOC(/C=C(\C)CCC=C(C)C)OCC	0.967%	–
C/C(=C1\CCOC(=O)S1)N(C=O)Cc1cnc(C)nc1N	-2.32% [at 30.3 µM]	–

Source: PubChem BioAssay (Tox21)
